This is an account of results in PubChem BioAssay (Tox21).

Values joined by “and” are separate entries in the source; they are usually repeats but may differ in a detail not shown here. Identical values can stand only once. Results filed as inconclusive are left out. Entries that show only a call come without a potency. The source holds several records for some structures; these can differ, active in one and inactive in another. Active and inactive are the calls of the source. Calls follow the shape of the dose curve; as a rule, active = well fitted cell-killing curve with a large enough effect in the repeat runs; inconclusive = weak or mixed curves, or effect the other way; inactive = flat fitted curve, though single readings scatter.
Potency is read from the fitted curve at half-maximal effect.

A short description of the assay: qHTS RealTime-Glo MT Cell Viability Assay in HEK293 cells - 16 hour (AID 1224872). Also: nearly all actives have a fitted effect of over 50% in size. As to activity change, negative = cytotoxicity: top concentration of the series differs between compounds. As to conditions: RealTime-Glo luminescence; series mostly up to 76.8 µM. The source says:
National Center for Advancing Translational Sciences [NCATS]
NIH Chemical Genomics Center [NCGC]
U.S. Environmental Protection Agency [EPA]
National Institutes of Environmental Health Sciences [NIEHS]
National Toxicology Program [NTP]
U.S. Food and Drug Administration [FDA]
Measure of cell viability is critical in the cell-base assay. Analysis of cell viability is necessary for the characterization of cell responses to cytotoxic drugs and environmental stress. A RealTime-Glo MT Cell Viability Assay to monitor cell viability in real time of continues cell culture during 40 hours of compound treatment was used to screen Tox21 10K library compounds in Hek293 cells. The RealTime-Glo MT Cell Viability Assay is a nonlytic, homogeneous, bioluminescent method to measure cell viability in real time using a simple, plate-based method. The assay involves adding NanoLuc luciferase and a cell-permeant prosubstrate to cells in culture. Viable cells reduce the proprietary prosubstrate to generate a substrate for NanoLuc luciferase. This substrate diffuses from cells into the surrounding culture medium, where it is rapidly used by the NanoLuc Enzyme to produce a luminescent signal. The signal correlates with the number of viable cells, making the assay well suited for cytotoxicity studies.
Tox21 Assay Protocol Summary:
The mixture of Hek293 cell suspension and reagents were dispensed at 600cells/6 ul/well in 1536-well tissue culture treated black solid bottom plates using a Multidrop dispenser. After the assay plates were incubated at a 37 C/5% CO2 incubator for 5 hours, 23 nL of compounds dissolved in DMSO, positive and negative controls was transferred to the assay plate by a pintool work station. The plates were incubated at 37 C for 40 hours. The luminescence intensity were measured at 0h, 8h, 16h, 24h, 32h and 40h time points using ViewLux plate reader during compound treatment.
Turning to `O=Cc1ccc(Cl)cc1`, the Potency entry is “inactive”.
For `NC12CC3CC(CC(C3)C1)C2`, the Potency entry is “inactive”.
Still for that read-out and setting: then `CCN1CCCC1CNC(=O)c1cc(S(=O)(=O)CC)c(N)cc1OC` (stereo not given), with “inactive”.
Turning to `NC(Cc1ccc(Cl)cc1)C(=O)O` (stereo not given), the activity change, negative = cytotoxicity was 9.16% [at 0.29 µM] (inactive).
For `Nc1nc(=S)c2[nH]cnc2[nH]1`, the Potency entry is “inactive”.
Regarding `CCC[C@H](N[C@@H](C)C(=O)N1[C@H](C(=O)O)C[C@@H]2CCCC[C@@H]21)C(=O)OCC`, the Potency entry was “inactive”.
For `N[C@@H]1CONC1=O`, the Potency entry was “inactive”.
On the same count and under the same terms, to `NC(N)=Nc1nc(CSCC/C(N)=N/S(N)(=O)=O)cs1` belongs “inactive”; to `CCn1cc(C(=O)O)c(=O)c2cc(F)c(N3CCNC(C)C3)c(F)c21` (stereo not given), “inactive”.
On the same count and under the same terms, then `Cc1cccc2n[nH]nc12`, with “inactive”; and `O=C(O)c1cc(Cl)cc(Cl)c1`, with “inactive”; and `CC(=O)OCCOCCOCCOC(C)=O`, with “inactive”.
The same measure, in the same setting: then `C=CS(=O)(=O)O`, with “inactive”; and `COC(=O)[C@H]1[C@H]2C[C@@H]3c4[nH]c5cc(OC)ccc5c4CCN3C[C@H]2C[C@@H](OC(=O)c2cc(OC)c(OC)c(OC)c2)[C@@H]1OC`, with 4.89 µM (active) and 5.65 µM (active) and 4.77 µM (active).
As to `CC[C@@H](N)CO`, the Potency result is “inactive”.
The same measure, in the same setting: to `CCC(=O)/C=C/C1C(C)=CCCC1(C)C` (stereo not given) belongs “inactive”.
Still for that read-out and setting: to `CCN(CC)C(=O)Nc1ccc(OCC(O)CNC(C)(C)C)c(C(C)=O)c1` (stereo not given) belongs “inactive”; to `COc1cc(C(=S)N2CCOCC2)ccc1O`, “inactive”; to `O=C1Nc2ccccc2C1(c1ccc(O)cc1)c1ccc(O)cc1`, “inactive”.
Still for that read-out and setting: then `CC(C)(C)NCC(O)COc1ccccc1OCC1CCCO1` (stereo not given), with “inactive”; and `Cc1cc(C2(c3cc(C)c(O)cc3C)OS(=O)(=O)c3ccccc32)c(C)cc1O`, with “inactive”.
In the case of `CC(N)=O`, the Potency entry is “inactive”.
Still for that read-out and setting: to `CCN(CC)C(=S)SSC(=S)N(CC)CC` belongs 89.1 nM (active) and 13.4 µM (active); to `Oc1ccc(Cl)cc1Cc1cc(Cl)ccc1O`, 22.3 µM (active); to `CCCCCCC(O)CCCCCCCCCCC(=O)O` (stereo not given), “inactive”.
Take `Nc1ccc2cc3ccccc3cc2c1`: the Potency entry is “inactive”.
For the molecule `O`, the Potency entry was “inactive”.
Consider `Cc1cc(C(C)(C)C)c(O)c(C(C)(C)C)c1`, for which the Potency result was “inactive”.
`O=C(Oc1ccccc1)c1ccccc1O`: the Potency result was “inactive”.
With `O=C(O)c1cn(-c2ccc(F)cc2)c2cc(N3CCNCC3)c(F)cc2c1=O`, the Potency entry is “inactive”.
As for `O=C1OC2(c3ccc(O)cc3Oc3cc(O)ccc32)c2ccccc21`, the Potency entry was “inactive”.
In the case of `Oc1c(Cl)cc(Cl)cc1Sc1cc(Cl)cc(Cl)c1O`, the Potency entry was “inactive”.
Still for that read-out and setting: then `O=C1CC2(CCCC2)CC(=O)N1CCCCN1CCN(c2ncccn2)CC1`, with 43.6 µM (active) and inactive; and `c1ccc2cc3c(ccc4ccccc43)cc2c1`, with “inactive”.
For `Cc1ccnc2c1NC(=O)c1cccnc1N2C1CC1`, the Potency result is “inactive”.
As for `C=C(C)C(=O)O`, the Potency result was “inactive”.
The same measure, in the same setting: to `CCC(CO)(CO)COCC(CC)(CO)CO` belongs “inactive”; to `CC[C@]1(O)C[C@@H]2CN(CCc3c([nH]c4ccccc34)[C@@](C(=O)OC)(c3cc4c(cc3OC)N(C)[C@H]3[C@@](O)(C(=O)OC)[C@H](OC(C)=O)[C@]5(CC)C=CCN6CC[C@]43[C@@H]65)C2)C1`, “inactive”.
The same measure, in the same setting: to `Nc1ccc(O)cc1` belongs 40.4 µM (active) and inactive.
On the same count and under the same terms, then `C=C(C)C1CC=C(C)C(OC(C)=O)C1` (stereo not given), with “inactive”.
